According to PubChem BioAssay (Tox21):
Records with an inconclusive call do not appear. The source made the active and inactive calls. Unless noted, the call rests on the fitted dose curve.

Assays:
[1] = qHTS assay to identify small molecule agonists of the sonic hedgehog signaling (Shh) pathway (AID 1259368);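 further: NIH/3T3-derived 3T3Gli1-Luc cells carrying a stable Gli1-driven firefly luciferase reporter; series mostly up to about 92 µM; nearly all actives have a fitted effect of over 15% in size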
Procedure, shortened: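 Quantitative high-throughput format using a Gli1-driven firefly luciferase reporter line derived from NIH/3T3 cells. After a 24 hr compound treatment at 37 C and 5% CO2, luminescence reported Gli1 response element activity.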

[2] = qHTS assay to identify small molecule antagonists of the sonic hedgehog signaling (Shh) pathway (AID 1259369); further: nearly all actives have a fitted effect of over 45% in size
Procedure, shortened: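 Stable Gli1-Luc reporter NIH/3T3 clone; quantitative HTS in stimulated mode with conditioned medium. Luminescence measured after 24hr compound treatment at 37 C.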

[3] = target: Estrogen receptor beta (Homo sapiens) (UniProt Q92731); assay: qHTS assay to identify small molecule agonists of the estrogen receptor beta (ER-beta) signaling pathway (AID 1259377; active means well fitted activation curve with a large enough effect in the signal ratio in the repeat runs, not every such curve was filed as active; the % refers to the signal ratio)
Estrogen receptor beta (Homo sapiens), sequence (Q92731 whole entry, looked up): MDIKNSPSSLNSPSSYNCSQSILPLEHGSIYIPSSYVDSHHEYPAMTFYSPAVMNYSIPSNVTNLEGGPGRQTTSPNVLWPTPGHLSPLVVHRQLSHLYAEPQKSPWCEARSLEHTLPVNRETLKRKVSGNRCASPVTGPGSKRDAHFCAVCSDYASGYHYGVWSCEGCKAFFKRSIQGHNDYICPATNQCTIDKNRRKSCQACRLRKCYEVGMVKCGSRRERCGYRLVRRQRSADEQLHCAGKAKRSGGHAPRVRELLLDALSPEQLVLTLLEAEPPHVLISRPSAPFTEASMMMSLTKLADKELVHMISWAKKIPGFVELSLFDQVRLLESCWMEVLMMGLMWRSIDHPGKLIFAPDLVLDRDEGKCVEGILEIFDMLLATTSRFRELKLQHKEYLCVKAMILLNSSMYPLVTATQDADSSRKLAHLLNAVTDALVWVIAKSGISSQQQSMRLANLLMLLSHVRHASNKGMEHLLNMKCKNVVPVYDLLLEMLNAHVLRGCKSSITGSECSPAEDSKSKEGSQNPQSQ
Procedure, shortened: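 In HEK293T cells bearing a UAS-beta-lactamase reporter under ER-beta control, DMSO-delivered compounds were incubated for 16 hr at 37C. Activity was detected as fluorescence 2 hours after LiveBLAzer B/G FRET substrate addition.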

[4] = target: Estrogen receptor beta (Homo sapiens) (UniProt Q92731); assay: qHTS assay to identify small molecule antagonists of the estrogen receptor beta (ER-beta) signaling pathway (AID 1259378; active means well fitted inhibition curve with a large enough effect in the signal ratio in the repeat runs, not every such curve was filed as active; the % refers to the signal ratio)
Procedure, shortened: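 ER-beta-UAS-bla HEK293T cells in 2% charcoal-stripped FBS medium treated with compound plus 1nM final 17-beta-estradiol for 16 hr at 37C. Beta-lactamase reporter read by FRET substrate fluorescence after 2 hours at room temperature.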

[5] = qHTS assay to identify small molecule agonists of the androgen receptor (AR) signaling pathway in the presence of an antagonist - cell viability counter screen (AID 1259379; active means well fitted curve in the direction sought with a large enough effect in the repeat runs; an effect the other way counts as inactive or inconclusive;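 further: MDA-kb2 human breast cancer cells carrying an MMTV luciferase reporter; series mostly up to about 92 µM; nearly all actives have a fitted effect of over 25% in size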)
Procedure, shortened: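 Nilutamide-containing (3.0uM final) MDA-kb2 cultures, 3,000 cells/well, were treated with compounds across 15 concentrations. After 16 hr at 37C with no CO2, cell viability was determined by CellTiter-Fluor fluorescence in the luciferase assay wells.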

[6] = qHTS assay to identify small molecule agonists of the estrogen receptor beta (ER-beta) signaling pathway - cell viability counter screen (AID 1259380; active means well fitted curve in the direction sought with a large enough effect in the repeat runs; an effect the other way counts as inactive or inconclusive; further: nearly all actives have a fitted effect of over 30% in size)
Procedure, shortened: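 Steps: plate ER-beta-UAS-bla HEK293T cells, rest 6 hr; add compounds in DMSO; incubate 16 hr at 37C, 5% CO2; add FRET substrate 2 hr; add CellTiter-Glo, wait 30 min at room temperature; read luminescence.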

[7] = target: Androgen receptor (Homo sapiens) (UniProt P10275); assay: qHTS assay to identify small molecule agonists of the androgen receptor (AR) signaling pathway in the presence of an antagonist (AID 1259381); further: nearly all actives have a fitted effect of over 15% in size
Androgen receptor (Homo sapiens), sequence (P10275 whole entry, looked up): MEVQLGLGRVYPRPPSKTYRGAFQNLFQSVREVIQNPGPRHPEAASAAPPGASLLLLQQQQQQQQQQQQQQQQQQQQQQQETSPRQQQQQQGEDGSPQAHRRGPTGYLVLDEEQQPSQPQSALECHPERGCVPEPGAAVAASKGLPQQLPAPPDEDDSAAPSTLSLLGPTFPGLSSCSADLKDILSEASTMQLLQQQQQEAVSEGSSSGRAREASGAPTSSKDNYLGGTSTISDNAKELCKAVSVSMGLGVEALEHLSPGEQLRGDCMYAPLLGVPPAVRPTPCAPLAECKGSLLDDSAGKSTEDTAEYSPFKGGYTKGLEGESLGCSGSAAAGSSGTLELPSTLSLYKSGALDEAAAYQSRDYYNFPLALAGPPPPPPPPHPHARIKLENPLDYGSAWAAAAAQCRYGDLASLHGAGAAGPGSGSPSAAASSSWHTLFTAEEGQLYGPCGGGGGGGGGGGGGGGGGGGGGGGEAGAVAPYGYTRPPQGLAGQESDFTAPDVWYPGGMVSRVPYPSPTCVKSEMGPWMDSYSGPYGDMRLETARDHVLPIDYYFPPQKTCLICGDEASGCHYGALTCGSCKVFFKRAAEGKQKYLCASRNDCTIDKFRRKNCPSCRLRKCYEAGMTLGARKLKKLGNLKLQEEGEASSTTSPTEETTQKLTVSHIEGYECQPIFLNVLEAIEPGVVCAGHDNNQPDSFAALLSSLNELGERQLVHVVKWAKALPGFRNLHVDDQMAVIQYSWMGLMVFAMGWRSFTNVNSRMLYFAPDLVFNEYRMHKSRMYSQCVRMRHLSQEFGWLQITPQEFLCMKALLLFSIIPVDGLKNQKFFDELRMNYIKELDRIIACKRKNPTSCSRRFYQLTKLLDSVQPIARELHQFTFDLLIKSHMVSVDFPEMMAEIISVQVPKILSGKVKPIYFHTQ
Procedure, shortened: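 Reporter-gene luminescence from MDA-kb2 cells exposed 16hr at 37C (0% CO2) to 15-point compound titrations with 3.0uM final nilutamide as AR antagonist.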

[8] = qHTS assay to identify small molecule antagonists of the estrogen receptor beta (ER-beta) signaling pathway - cell viability counter screen (AID 1259382; active means well fitted curve in the direction sought with a large enough effect in the repeat runs; an effect the other way counts as inactive or inconclusive; further: series mostly up to about 92 µM; nearly all actives have a fitted effect of over 55% in size)
Procedure, shortened: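 Viability is scored by CellTiter-Glo luminescence (30 min, room temperature) in ER-beta-UAS-bla HEK293T wells already read for reporter fluorescence. Compound exposure lasts 16 hr at 37C alongside 1nM 17-beta-estradiol in charcoal-stripped serum medium.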

[9] = target: Estrogen receptor (Homo sapiens) (UniProt P03372); assay: qHTS assay to identify small molecule agonists of the estrogen receptor alpha (ER-alpha) signaling pathway in the presence of an antagonist (AID 1259383); further: top concentration of the series differs between compounds; nearly all actives have a fitted effect of over 15% in size
Estrogen receptor (Homo sapiens), sequence (P03372 whole entry, looked up): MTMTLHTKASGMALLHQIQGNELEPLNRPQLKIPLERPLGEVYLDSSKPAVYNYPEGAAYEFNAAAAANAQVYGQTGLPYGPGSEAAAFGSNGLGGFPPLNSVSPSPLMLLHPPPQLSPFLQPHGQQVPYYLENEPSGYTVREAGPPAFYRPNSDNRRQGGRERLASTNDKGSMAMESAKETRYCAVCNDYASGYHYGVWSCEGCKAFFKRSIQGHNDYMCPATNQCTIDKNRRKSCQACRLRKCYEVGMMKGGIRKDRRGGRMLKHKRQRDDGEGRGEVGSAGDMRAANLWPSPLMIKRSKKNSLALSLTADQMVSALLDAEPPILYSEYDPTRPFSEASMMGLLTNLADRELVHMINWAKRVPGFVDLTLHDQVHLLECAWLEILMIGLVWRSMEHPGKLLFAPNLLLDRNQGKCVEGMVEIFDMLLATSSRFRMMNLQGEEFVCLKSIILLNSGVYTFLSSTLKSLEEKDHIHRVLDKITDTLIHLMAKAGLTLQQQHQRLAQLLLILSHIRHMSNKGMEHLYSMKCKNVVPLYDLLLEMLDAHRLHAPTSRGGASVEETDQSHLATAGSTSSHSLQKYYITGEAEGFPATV
Procedure, shortened: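 Readout was ERE-driven luciferase luminescence in VM7Luc4E2 cells, which express full-length ER-alpha endogenously. Compounds were tested at 15 concentrations for 22hr alongside 10.0nM ICI-182,780 (final concentration).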

[10] = qHTS assay to identify small molecule agonists or antagonists of the thyroid stimulating hormone receptor (TSHR) signaling pathway - wild type cell line counter screen (AID 1259384)
Procedure, shortened: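 Wild-type Hek293 cells, 800/well, 18 h at 37C, then compound with Ro20-1724 for 30 min RT. cAMP by HTRF (cAMP-d2/anti-cAMP cryptate), 1 h RT, fluorescence read. 15 concentrations, triplicates.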

[11] = target: Thyrotropin receptor (Homo sapiens) (UniProt P16473); assay: qHTS assay to identify small molecule antagonists of the thyroid stimulating hormone receptor (TSHR) signaling pathway (AID 1259385); further: nearly all actives have a fitted effect of over 20% in size
Thyrotropin receptor (Homo sapiens), sequence (P16473 whole entry, looked up): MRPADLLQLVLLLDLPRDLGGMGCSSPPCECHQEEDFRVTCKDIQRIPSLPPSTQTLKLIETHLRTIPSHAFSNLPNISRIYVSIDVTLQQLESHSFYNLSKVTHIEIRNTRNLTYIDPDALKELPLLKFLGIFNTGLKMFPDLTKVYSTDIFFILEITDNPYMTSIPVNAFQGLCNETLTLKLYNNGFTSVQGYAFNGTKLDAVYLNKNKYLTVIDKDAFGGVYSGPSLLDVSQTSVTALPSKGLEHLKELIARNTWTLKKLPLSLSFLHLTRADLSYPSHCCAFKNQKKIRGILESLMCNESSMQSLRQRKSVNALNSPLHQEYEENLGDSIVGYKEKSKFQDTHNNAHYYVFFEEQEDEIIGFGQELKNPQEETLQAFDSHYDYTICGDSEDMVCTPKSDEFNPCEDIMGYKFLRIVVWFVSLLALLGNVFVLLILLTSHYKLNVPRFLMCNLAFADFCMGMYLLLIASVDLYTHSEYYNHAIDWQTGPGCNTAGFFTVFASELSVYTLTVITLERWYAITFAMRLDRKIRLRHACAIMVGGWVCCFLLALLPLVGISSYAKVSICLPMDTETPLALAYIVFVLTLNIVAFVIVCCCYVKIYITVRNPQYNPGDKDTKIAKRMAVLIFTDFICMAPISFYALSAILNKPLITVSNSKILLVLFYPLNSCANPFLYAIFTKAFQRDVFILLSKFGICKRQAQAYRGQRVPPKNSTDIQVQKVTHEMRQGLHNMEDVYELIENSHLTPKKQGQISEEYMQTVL
Procedure, shortened: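 TSHR-HEK293 cells (800/well) plated 18 h, then compounds with Ro20-1724 and TSH at 1.5 ng/mL final, 30 min at room temperature. cAMP quantified by HTRF (cAMP-d2/anti-cAMP-cryptate, 1 h); 15 concentrations in triplicate.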

[12] = qHTS assay to identify small molecule agonists of the estrogen receptor alpha (ER-alpha) signaling pathway in the presence of an antagonist - cell viability counter screen (AID 1259386; active means well fitted curve in the direction sought with a large enough effect in the repeat runs; an effect the other way counts as inactive or inconclusive;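 further: series mostly up to about 92 µM; cells exposed to compounds for 22 h at 37 °C before the viability read; nearly all actives have a fitted effect of over 30% in size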)
Procedure, shortened: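 In this counter screen, compound effects on VM7Luc4E2 viability were tested in the presence of the antagonist ICI-182,780 at 10.0nM final. Compounds were dosed at 15 concentrations, exposure lasted 22hr, and the CellTiter-Fluor signal was read.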

[13] = target: Progesterone receptor (Homo sapiens) (UniProt P06401); assay: qHTS assay to identify small molecule antagonists of the progesterone receptor (PR) signaling pathway (AID 1346795; active means well fitted inhibition curve with a large enough effect in the signal ratio in the repeat runs, not every such curve was filed as active; the % refers to the signal ratio)
Progesterone receptor (Homo sapiens), sequence (P06401 whole entry, looked up): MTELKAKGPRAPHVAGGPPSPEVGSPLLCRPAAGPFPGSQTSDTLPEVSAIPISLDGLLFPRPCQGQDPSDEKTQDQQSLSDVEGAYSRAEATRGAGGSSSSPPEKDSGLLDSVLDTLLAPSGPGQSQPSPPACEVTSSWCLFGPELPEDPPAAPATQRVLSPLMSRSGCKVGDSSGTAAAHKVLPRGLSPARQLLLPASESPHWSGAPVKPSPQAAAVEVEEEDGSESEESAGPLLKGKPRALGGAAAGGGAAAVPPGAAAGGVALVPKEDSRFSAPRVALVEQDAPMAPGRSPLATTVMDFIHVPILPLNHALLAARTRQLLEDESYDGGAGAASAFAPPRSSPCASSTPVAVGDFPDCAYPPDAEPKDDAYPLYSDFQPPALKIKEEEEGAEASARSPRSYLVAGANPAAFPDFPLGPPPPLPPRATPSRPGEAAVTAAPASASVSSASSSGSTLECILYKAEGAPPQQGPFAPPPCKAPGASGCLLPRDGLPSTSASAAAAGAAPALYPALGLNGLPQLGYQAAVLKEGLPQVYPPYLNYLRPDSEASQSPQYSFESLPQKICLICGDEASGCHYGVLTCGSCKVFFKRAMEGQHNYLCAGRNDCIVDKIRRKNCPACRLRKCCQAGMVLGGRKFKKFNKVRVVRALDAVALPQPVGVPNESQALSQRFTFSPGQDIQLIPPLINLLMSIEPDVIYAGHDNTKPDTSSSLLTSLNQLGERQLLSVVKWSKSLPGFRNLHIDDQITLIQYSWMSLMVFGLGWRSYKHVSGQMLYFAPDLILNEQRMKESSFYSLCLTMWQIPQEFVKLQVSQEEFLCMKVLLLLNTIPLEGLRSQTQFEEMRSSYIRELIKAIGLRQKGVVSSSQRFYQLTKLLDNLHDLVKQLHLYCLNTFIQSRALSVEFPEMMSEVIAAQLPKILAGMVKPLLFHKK
Procedure, shortened: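 Inhibition of R5020-induced (1 nM final) beta-lactamase reporter signal in PR-UAS-bla HEK293T cells was scored by FRET fluorescence after overnight (16 hr) compound treatment.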

[14] = qHTS assay to identify small molecule antagonists of the progesterone receptor (PR) signaling pathway - cell viability counter screen (AID 1346798; active means well fitted curve in the direction sought with a large enough effect in the repeat runs; an effect the other way counts as inactive or inconclusive; further: series mostly up to about 92 µM; nearly all actives have a fitted effect of over 50% in size)
Procedure, shortened: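 ATP content as viability readout: CellTiter-Glo luminescence, 30 min room temperature, in PR-UAS-bla HEK293T cells after 16 hr compound/R5020 treatment at 37C and 5% CO2.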

[15] = qHTS assay to identify small molecule agonists of the progesterone receptor (PR) signaling pathway - cell viability counter screen (AID 1346799); further: nearly all actives have a fitted effect of over 45% in size
Procedure, shortened: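 Cytotoxicity in PR-bla HEK293T cells: 16 h compound, 37C; CellTiter-Glo added post-FRET read; luminescence after 30 min RT.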

[16] = qHTS assay to identify small molecule agonists of the TGF-beta/Smad signaling pathway - cell viability counter screen (AID 1346829; active means well fitted curve in the direction sought with a large enough effect in the repeat runs; an effect the other way counts as inactive or inconclusive; further: top concentration of the series differs between compounds; nearly all actives have a fitted effect of over 45% in size)
Procedure, shortened: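 HEK 293T SBE-bla line, 5 hr compound exposure at 37 C, multiplexed CellTiter-Glo viability read by luminescence.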

[17] = qHTS assay to identify small molecule agonists of the TGF-beta/Smad signaling pathway (AID 1346859; active means well fitted activation curve with a large enough effect in the signal ratio in the repeat runs, not every such curve was filed as active; the % refers to the signal ratio; further: series mostly up to about 77 µM)
Procedure, shortened: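 Stable Smad binding element-beta-lactamase HEK 293T cells; 5 hr compound exposure at 37 C under 5% CO2; 2 hr room-temperature substrate step; fluorescence excited at 405 nm, collected at 460 nm and 530 nm.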

[18] = target: Progesterone receptor (Homo sapiens) (UniProt P06401); assay: qHTS assay to identify small molecule agonists of the progesterone receptor (PR) signaling pathway (AID 1346784); further: nearly all actives have a fitted effect of over 30% in size
Procedure, shortened: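 Using charcoal-stripped serum (2%) to limit endogenous steroids, PR-UAS-bla HEK 293T cells received compounds for 16 hr at 37C after 6 hr plating; beta-lactamase FRET fluorescence was recorded following 2 hr substrate loading at room temperature.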

[19] = qHTS assay to identify small molecule antagonists of the TGF-beta/Smad signaling pathway - cell viability counter screen (AID 1346824; active means well fitted curve in the direction sought with a large enough effect in the repeat runs; an effect the other way counts as inactive or inconclusive; further: nearly all actives have a fitted effect of over 50% in size)
Procedure, shortened: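 SBE-bla HEK 293T cells, incubated overnight, then compound plus 0.25 ng/mL TGF-beta1 (stock added) for 5 hr at 37 C. Viability was read in the same wells by CellTiter-Glo luminescence after 30 min at room temperature.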

[20] = target: Thyrotropin-releasing hormone receptor (Homo sapiens) (UniProt P34981); assay: qHTS assay to identify small molecule antagonists of the thyrotropin-releasing hormone receptor (TRHR) signaling pathway (AID 1346877; active means well fitted inhibition curve with a large enough effect in the repeat runs, not every such curve was filed as active; further: series mostly up to about 51 µM)
Thyrotropin-releasing hormone receptor (Homo sapiens), sequence (P34981 whole entry, looked up): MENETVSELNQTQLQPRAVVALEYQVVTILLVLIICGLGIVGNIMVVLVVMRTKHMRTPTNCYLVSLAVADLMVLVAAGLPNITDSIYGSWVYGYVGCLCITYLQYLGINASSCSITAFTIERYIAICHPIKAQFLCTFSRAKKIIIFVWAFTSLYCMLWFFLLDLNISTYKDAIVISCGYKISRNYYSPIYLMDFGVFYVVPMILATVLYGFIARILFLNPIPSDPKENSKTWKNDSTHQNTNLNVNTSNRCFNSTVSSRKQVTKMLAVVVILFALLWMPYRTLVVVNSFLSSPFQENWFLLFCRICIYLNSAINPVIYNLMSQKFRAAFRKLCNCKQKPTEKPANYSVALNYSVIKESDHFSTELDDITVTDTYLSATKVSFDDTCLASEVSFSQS
Procedure, shortened: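 Kinetic fluorescence (3 min, 1 s resolution) following stimulation with TRH at 1 nM final; HEK293 cells bearing human TRHR; 5 min compound preincubation at RT; concentration-response over 15 points, triplicates.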

Measured: Potency

CC1(C)SC(C)(C)SC(C)(C)S1
not listed: [18] | [19] | [20]
inactive: all other assays above

Oc1cc(O)c2c(c1)O[C@H](c1ccc(O)c(O)c1)[C@H](O)C2
not listed: [7] | [16] | [20]
inactive: all other assays above

COc1ccc(NC(C)=O)cc1
not listed: [9] | [12] | [20]
inactive: all other assays above

OCCN1C[C@H](O)[C@@H](O)[C@H](O)[C@H]1CO
inactive: all assays above

CC(C)CCCCCCN
inactive: all assays above

CCN1CCN(c2cc3c(cc2F)c(=O)c(C(=O)O)cn3C2CC2)CC1
not listed: [9] | [12] | [16] | [17] | [18] | [19]
inactive: all other assays above

CCc1cc(S(=O)(=O)O)c2cc(C(C)C)cccc1-2
not listed: [7] | [14]
inactive: all other assays above
